We go through 10 molecules from PubChem BioAssay (NCI).

Experiment [1] in a line: NCI Yeast Anticancer Drug Screen. Data for the rad50 strain (AID 155).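 Note: 0% = growth of vehicle-only cultures of the same strain.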 The conditions noted are these: S. cerevisiae rad50 strain growth inhibition, hits give high values. The procedure, abridged: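 A DNA repair-deficient yeast mutant serves as the test organism; compound-induced growth inhibition is calculated against vehicle-treated cells.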
Experiment [2] can be described thus: NCI Yeast Anticancer Drug Screen. Data for the mec2-1 strain (AID 157). The conditions noted are these: S. cerevisiae mec2-1 strain, hits give high values. The procedure, abridged:
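Growth inhibition is read against vehicle-treated controls after compound exposure of the mec2-1 yeast strain, which is defective in DNA damage repair or cell cycle control.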

A short description of experiment [3]: NCI Yeast Anticancer Drug Screen. Data for the sgs1 mgt1 strain (AID 161).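 Note: 0% = growth of cultures given vehicle only.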 The following applies: S. cerevisiae sgs1 mgt1 strain, hits give high values. The procedure, abridged: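 Compounds are added to genetically altered yeast, and growth is compared with cultures given vehicle alone to give percent inhibition.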
Experiment [4] in a line: NCI Yeast Anticancer Drug Screen. Data for the cln2 rad14 strain (AID 165).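 Note: 0% = growth equal to vehicle treated cultures.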 The following applies: S. cerevisiae cln2 rad14 strain, hits give high values. The procedure, abridged: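 Growth inhibition, relative to vehicle-treated controls, is the read-out. The test organism is a yeast strain with defined genetic alterations, cln2 rad14.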
Experiment [5] can be described thus: NCI Yeast Anticancer Drug Screen. Data for the bub3 strain (AID 167). The conditions noted are these: S. cerevisiae bub3 mutant strain, hits give high values. The procedure, abridged:
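Inhibition values come from growth of compound-treated mutant yeast normalised to vehicle-treated controls.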

Experiment [6] can be described thus: NCI Yeast Anticancer Drug Screen. Data for the mlh1 rad18 strain (AID 175). The following applies: S. cerevisiae mlh1 rad18 strain growth inhibition, hits give high values. The procedure, abridged:
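Cells of a genetically altered yeast strain, deficient in DNA damage repair, were treated with compound. Their growth was then compared with that of vehicle-treated cultures to give inhibition.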

The mark [7] stands for this setting: at 5.0 µM (retest, dose inferred, filed as 0.5).
The mark [8] stands for this setting: at 50.0 µM (retest, dose inferred, filed as 5.0).

Each structure is given as a SMILES string. Compounds without any hit were thinned out: in the full panel of roughly 79,000, 15% have a hit. Unmarked numbers belong to inactive results. Activity calls are given as the source filed them. Cut-off read from the data, not from the text of the source: active = growth inhibition above about 70%; inactive = the rest.

`COC([CH2][Hg])CN1C(=O)c2cc(C)c(C)cc2C1=O` (stereo not given): the growth inhibition is 99% (active) in experiment [1] (setting [7]); 99% (active) in experiment [1] (setting [8]); 99.3% (active) in experiment [1] (at 50.0 µM); 100% (active) in experiment [2] (setting [7]); 100% (active) in experiment [2] (setting [8]); 99.7% (active) in experiment [2] (at 50.0 µM). The growth inhibition in experiment [3] (setting [7]) was 100% (active); in experiment [3] (setting [8]), 100% (active); in experiment [3] (at 50.0 µM), 99.6% (active); in experiment [4] (setting [7]) it was 99% (active); in experiment [4] (setting [8]), 99% (active); in experiment [4] (at 50.0 µM), 98.3% (active). Besides, the growth inhibition in experiment [5] (setting [7]) is 99% (active); in experiment [5] (setting [8]) it was 99% (active); in experiment [5] (at 50.0 µM), 98.7% (active); in experiment [6] (setting [7]) it was 99% (active); in experiment [6] (setting [8]), 99% (active); in experiment [6] (at 50.0 µM) it was 99.3% (active).
For the molecule `CCOc1ccc(CCNC)c2c1ccc1ccc(OC)c(O)c12`, the growth inhibition in experiment [1] (setting [7]) is -1%; in experiment [1] (setting [8]), 97% (active); in experiment [1] (at 50.0 µM), 97.3% (active); in experiment [2] (setting [7]), -5%; in experiment [2] (setting [8]), 98% (active); in experiment [2] (at 50.0 µM), 99% (active). Moreover, the growth inhibition in experiment [3] (setting [7]) is -3%; in experiment [3] (setting [8]), 98% (active); in experiment [3] (at 50.0 µM) it was 98.1% (active); in experiment [4] (setting [7]) it was 5%; in experiment [4] (setting [8]), 98% (active); in experiment [4] (at 50.0 µM), 92.2% (active). In addition, the growth inhibition was -4% in experiment [5] (setting [7]); 98% (active) in experiment [5] (setting [8]); 97.8% (active) in experiment [5] (at 50.0 µM); 6% in experiment [6] (setting [7]); 96% (active) in experiment [6] (setting [8]); 98% (active) in experiment [6] (at 50.0 µM).
In the case of `CC(=O)O[C@H]1CCC2[C@@H]3CCC4Nc5oncc5C[C@]4(C)C3CC[C@@]21C` (stereo not given in full), the growth inhibition in experiment [1] (setting [7]) was -6%; in experiment [1] (setting [8]), 81% (active); in experiment [1] (at 50.0 µM), 51%; in experiment [2] (setting [7]), 4%; in experiment [2] (setting [8]), 75% (active); in experiment [2] (at 50.0 µM), 8.35%. The growth inhibition was -3% in experiment [3] (setting [7]); 53% in experiment [3] (setting [8]); 16.6% in experiment [3] (at 50.0 µM); -10% in experiment [4] (setting [7]); 73% (active) in experiment [4] (setting [8]); 70% (active) in experiment [4] (at 50.0 µM). The growth inhibition in experiment [5] (setting [7]) was -17%; in experiment [5] (setting [8]) it was 68%; in experiment [5] (at 50.0 µM), 17.9%; in experiment [6] (setting [7]), 12%; in experiment [6] (setting [8]), 91% (active); in experiment [6] (at 50.0 µM) it was 84.5% (active).
Take `O=C1C(=O)C(Br)(Br)C(Br)=C1Br`: the growth inhibition in experiment [1] (setting [7]) is -2%; in experiment [1] (setting [8]), 4%; in experiment [1] (at 50.0 µM), 88.5% (active); in experiment [2] (setting [7]), 1%; in experiment [2] (setting [8]), 21%; in experiment [2] (at 50.0 µM), 88.2% (active). Further, the growth inhibition is -4% in experiment [3] (setting [7]); 5% in experiment [3] (setting [8]); 95% (active) in experiment [3] (at 50.0 µM); -1% in experiment [4] (setting [7]); -2% in experiment [4] (setting [8]); 90.5% (active) in experiment [4] (at 50.0 µM). Also, the growth inhibition is -4% in experiment [5] (setting [7]); -1% in experiment [5] (setting [8]); 93.5% (active) in experiment [5] (at 50.0 µM); -4% in experiment [6] (setting [7]); -4% in experiment [6] (setting [8]); 96.8% (active) in experiment [6] (at 50.0 µM).
In the case of `COC1CC2C=C(C)/C=C/C=C/C(=O)NC(c3ccccc3)C/C=C/CCC(O)CC(=O)C2=C1O` (stereo not given), the growth inhibition is 97% (active) in experiment [1] (setting [7]); 99% (active) in experiment [1] (setting [8]); 91.5% (active) in experiment [1] (at 50.0 µM); 98% (active) in experiment [2] (setting [7]); 99% (active) in experiment [2] (setting [8]); 92.8% (active) in experiment [2] (at 50.0 µM). In addition, the growth inhibition in experiment [3] (setting [7]) was 99% (active); in experiment [3] (setting [8]), 99% (active); in experiment [3] (at 50.0 µM) it was 92.5% (active); in experiment [4] (setting [7]) it was 98% (active); in experiment [4] (setting [8]), 99% (active); in experiment [4] (at 50.0 µM), 91.3% (active). Also, the growth inhibition is 99% (active) in experiment [5] (setting [7]); 99% (active) in experiment [5] (setting [8]); 88.7% (active) in experiment [5] (at 50.0 µM); 98% (active) in experiment [6] (setting [7]); 99% (active) in experiment [6] (setting [8]); 91.7% (active) in experiment [6] (at 50.0 µM).
As to `C1CCC(NCC2CCCO2)CC1` (stereo not given), the growth inhibition is -12% in experiment [1] (setting [7]); 1% in experiment [1] (setting [8]); 77.5% (active) in experiment [1] (at 50.0 µM); -10% in experiment [2] (setting [7]); -21% in experiment [2] (setting [8]); 71% (active) in experiment [2] (at 50.0 µM). The growth inhibition in experiment [3] (setting [7]) is -1%; in experiment [3] (setting [8]), -9%; in experiment [3] (at 50.0 µM) it was 79.5% (active); in experiment [4] (setting [7]) it was 25%; in experiment [4] (setting [8]), 30%; in experiment [4] (at 50.0 µM), 76.3% (active). Also, the growth inhibition is -2% in experiment [5] (setting [7]); 17% in experiment [5] (setting [8]); 77.8% (active) in experiment [5] (at 50.0 µM); -4% in experiment [6] (setting [7]); -31% in experiment [6] (setting [8]); 58.3% in experiment [6] (at 50.0 µM).
As for `CC[S+](C)c1ccc(-c2c3nc(c(-c4ccc([S+](C)CC)cc4)c4ccc([nH]4)c(-c4ccc([S+](C)CC)cc4)c4nc(c(-c5ccc([S+](C)CC)cc5)c5ccc2[nH]5)C=C4)C=C3)cc1` (stereo not given), the growth inhibition in experiment [1] (setting [7]) was 95% (active); in experiment [1] (setting [8]) it was 95% (active); in experiment [1] (at 50.0 µM) it was 86.8% (active); in experiment [2] (setting [7]), 98% (active); in experiment [2] (setting [8]) it was 97% (active); in experiment [2] (at 50.0 µM), 90.7% (active). In addition, the growth inhibition was 73% (active) in experiment [3] (setting [7]); 97% (active) in experiment [3] (setting [8]); 91.8% (active) in experiment [3] (at 50.0 µM); 56% in experiment [4] (setting [7]); 96% (active) in experiment [4] (setting [8]); 89.5% (active) in experiment [4] (at 50.0 µM). Besides, the growth inhibition in experiment [5] (setting [7]) is 94% (active); in experiment [5] (setting [8]), 96% (active); in experiment [5] (at 50.0 µM), 89% (active); in experiment [6] (setting [7]), 96% (active); in experiment [6] (setting [8]), 95% (active); in experiment [6] (at 50.0 µM) it was 88.5% (active).
As to `NCCCN1CCN(CCCN2CC2)CC1`, the growth inhibition was 1% in experiment [1] (setting [7]); 84% (active) in experiment [1] (setting [8]); 93.9% (active) in experiment [1] (at 50.0 µM); 1% in experiment [2] (setting [7]); 30% in experiment [2] (setting [8]); 58.3% in experiment [2] (at 50.0 µM). The growth inhibition in experiment [3] (setting [7]) was -1%; in experiment [3] (setting [8]), 83% (active); in experiment [3] (at 50.0 µM), 85.3% (active); in experiment [4] (setting [7]) it was -1%; in experiment [4] (setting [8]), 92% (active); in experiment [4] (at 50.0 µM), 93.5% (active). The growth inhibition is 0% in experiment [5] (setting [7]); 80% (active) in experiment [5] (setting [8]); 86.5% (active) in experiment [5] (at 50.0 µM); -1% in experiment [6] (setting [7]); 71% (active) in experiment [6] (setting [8]); 89.8% (active) in experiment [6] (at 50.0 µM).
For `COC12C(COC(N)=O)C3=C(C(=O)C(C)=C(NC(C)C)C3=O)N1CC1NC12` (stereo not given), the growth inhibition in experiment [1] (setting [7]) was 5%; in experiment [1] (setting [8]), 59%; in experiment [1] (at 50.0 µM), 47.6%; in experiment [2] (setting [7]), 10%; in experiment [2] (setting [8]) it was 72% (active); in experiment [2] (at 50.0 µM), 47.9%. Moreover, the growth inhibition in experiment [3] (setting [7]) was 13%; in experiment [3] (setting [8]), 61%; in experiment [3] (at 50.0 µM), 48%; in experiment [4] (setting [7]) it was 2%; in experiment [4] (setting [8]), 76% (active); in experiment [4] (at 50.0 µM), 52%. The growth inhibition in experiment [5] (setting [7]) is 1%; in experiment [5] (setting [8]), 35%; in experiment [5] (at 50.0 µM), 30.4%; in experiment [6] (setting [7]), 31%; in experiment [6] (setting [8]), 92% (active); in experiment [6] (at 50.0 µM), 78.6% (active).
Turning to `OC(c1ccccc1)(c1ccccc1)c1ccccn1`, the growth inhibition in experiment [1] (setting [7]) is -6%; in experiment [1] (setting [8]) it was -9%; in experiment [1] (at 50.0 µM), 4.55%; in experiment [2] (setting [7]) it was -14%; in experiment [2] (setting [8]) it was 2%; in experiment [2] (at 50.0 µM), 53.4%. The growth inhibition in experiment [3] (setting [7]) is -5%; in experiment [3] (setting [8]), 5%; in experiment [3] (at 50.0 µM), 9.4%; in experiment [4] (setting [7]), -6%; in experiment [4] (setting [8]) it was 5%; in experiment [4] (at 50.0 µM) it was 2.7%. Also, the growth inhibition in experiment [5] (setting [7]) was -3%; in experiment [5] (setting [8]), 3%; in experiment [5] (at 50.0 µM), 13.8%; in experiment [6] (setting [7]) it was -21%; in experiment [6] (setting [8]) it was -5%; in experiment [6] (at 50.0 µM) it was -6.2%.
